The molecules below were run against Neurogenic locus notch homolog protein 3 (Homo sapiens) (UniProt Q9UM47) (assay: NOTCH3 binders on small-molecule microarray, primary screen, biochemical, 635/667 nm fluorescence (AID 1096)). Conditions: NOTCH3 binding, 635 nm fluorescence, higher = more signal.
Chain of Neurogenic locus notch homolog protein 3 (Homo sapiens) (Q9UM47 whole entry, looked up): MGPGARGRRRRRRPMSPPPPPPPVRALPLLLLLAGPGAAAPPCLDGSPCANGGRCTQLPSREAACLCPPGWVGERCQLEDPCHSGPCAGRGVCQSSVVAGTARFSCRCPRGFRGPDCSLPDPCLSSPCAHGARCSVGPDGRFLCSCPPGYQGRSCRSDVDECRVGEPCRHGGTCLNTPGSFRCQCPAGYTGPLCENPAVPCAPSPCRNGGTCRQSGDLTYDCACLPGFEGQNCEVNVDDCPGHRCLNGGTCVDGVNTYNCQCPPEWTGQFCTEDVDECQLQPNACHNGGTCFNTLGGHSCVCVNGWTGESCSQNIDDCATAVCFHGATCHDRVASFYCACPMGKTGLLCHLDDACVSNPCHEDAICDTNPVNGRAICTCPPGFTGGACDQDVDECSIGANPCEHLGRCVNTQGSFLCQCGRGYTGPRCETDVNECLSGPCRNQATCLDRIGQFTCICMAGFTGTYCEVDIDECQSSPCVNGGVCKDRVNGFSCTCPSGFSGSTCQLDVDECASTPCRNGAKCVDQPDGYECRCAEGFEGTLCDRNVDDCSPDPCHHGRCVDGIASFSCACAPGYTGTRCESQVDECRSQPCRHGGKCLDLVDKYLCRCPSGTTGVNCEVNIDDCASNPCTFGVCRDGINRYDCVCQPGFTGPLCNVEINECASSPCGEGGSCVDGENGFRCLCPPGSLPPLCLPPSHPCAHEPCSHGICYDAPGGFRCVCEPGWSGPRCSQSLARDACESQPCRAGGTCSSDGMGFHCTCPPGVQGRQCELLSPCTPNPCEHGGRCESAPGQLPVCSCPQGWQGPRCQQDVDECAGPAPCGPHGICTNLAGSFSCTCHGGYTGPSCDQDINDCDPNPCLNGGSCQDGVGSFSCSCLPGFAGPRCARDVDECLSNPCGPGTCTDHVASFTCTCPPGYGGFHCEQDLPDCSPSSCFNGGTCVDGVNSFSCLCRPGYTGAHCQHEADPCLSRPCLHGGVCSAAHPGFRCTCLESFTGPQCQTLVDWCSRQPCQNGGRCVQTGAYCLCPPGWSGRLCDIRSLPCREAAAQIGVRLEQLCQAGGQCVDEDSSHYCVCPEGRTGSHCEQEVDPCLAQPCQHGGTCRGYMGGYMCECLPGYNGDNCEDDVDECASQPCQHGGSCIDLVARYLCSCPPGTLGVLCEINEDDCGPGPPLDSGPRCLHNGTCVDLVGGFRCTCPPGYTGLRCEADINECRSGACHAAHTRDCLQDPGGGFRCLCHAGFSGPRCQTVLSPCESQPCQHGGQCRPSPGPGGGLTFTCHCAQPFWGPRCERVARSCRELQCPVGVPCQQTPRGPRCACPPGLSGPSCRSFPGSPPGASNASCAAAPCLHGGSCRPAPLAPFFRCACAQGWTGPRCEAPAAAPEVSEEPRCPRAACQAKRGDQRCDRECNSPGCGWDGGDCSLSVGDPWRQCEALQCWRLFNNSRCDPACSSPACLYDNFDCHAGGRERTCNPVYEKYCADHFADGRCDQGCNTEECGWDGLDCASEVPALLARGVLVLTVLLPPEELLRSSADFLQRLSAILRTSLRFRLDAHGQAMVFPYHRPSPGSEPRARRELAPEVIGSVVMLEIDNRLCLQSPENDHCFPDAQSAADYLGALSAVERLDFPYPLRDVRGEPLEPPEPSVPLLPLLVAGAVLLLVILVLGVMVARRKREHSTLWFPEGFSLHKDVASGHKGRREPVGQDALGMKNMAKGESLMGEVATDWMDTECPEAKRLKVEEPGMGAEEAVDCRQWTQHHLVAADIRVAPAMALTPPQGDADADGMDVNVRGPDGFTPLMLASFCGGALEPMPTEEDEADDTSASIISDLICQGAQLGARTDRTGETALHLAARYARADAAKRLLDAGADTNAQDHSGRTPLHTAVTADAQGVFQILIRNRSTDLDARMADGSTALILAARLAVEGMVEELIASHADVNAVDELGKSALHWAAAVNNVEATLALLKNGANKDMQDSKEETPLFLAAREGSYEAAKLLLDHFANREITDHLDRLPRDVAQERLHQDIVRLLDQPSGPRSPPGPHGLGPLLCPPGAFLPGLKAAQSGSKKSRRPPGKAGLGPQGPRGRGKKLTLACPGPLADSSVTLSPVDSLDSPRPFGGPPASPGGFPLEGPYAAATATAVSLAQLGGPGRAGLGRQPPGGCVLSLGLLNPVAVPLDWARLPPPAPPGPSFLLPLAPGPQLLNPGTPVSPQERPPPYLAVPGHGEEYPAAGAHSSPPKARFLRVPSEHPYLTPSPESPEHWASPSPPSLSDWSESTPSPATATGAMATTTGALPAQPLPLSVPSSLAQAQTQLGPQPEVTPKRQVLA

SMILES | composite z-score
CCOC(=O)C1=CCC(c2ccc(C)cc2)N(S(=O)(=O)c2ccc(C)cc2)C1 (stereo not given) | 0.234
CN(C)CCCNC(=O)[C@@]1(c2ccc([N+](=O)[O-])cc2)CC(=O)N(C2CCCCC2)[C@@H]1c1ccc(CO)cc1 | 0.444
CC(=O)N1Cc2ccccc2C[C@@]2(COC(c3ccc(OCCCO)cc3)=N2)C1=O | 1.03
COCCOC(=O)N1C(=O)[C@@]2(c3cc(C#CC4=CCCCC4)ccc31)[C@H](C(=O)Nc1nc3ccccc3s1)[C@H]1C(=O)O[C@H](c3ccccc3)[C@H](c3ccccc3)N1[C@@H]2c1ccc(OCCO)cc1 | 1.14
C=CC[C@]1(C(=O)N2CCCCC2)N=C(c2ccc(OCCCO)cc2)O[C@H]1c1ccccc1 | 0.369
O=C1NCC(=O)N2[C@@H]1C[C@@H](C(=O)O)[C@H]2c1cccc(OCCO)c1 | 1.03
O=C1O[C@H](c2ccccc2)[C@H](c2ccccc2)N2[C@H]1[C@@H](C(=O)O)[C@]1(C(=O)Nc3ccc(C#CCCO)cc31)[C@H]2c1ccc(O)cc1 | -0.557
C=CCOC(=O)[C@H]1[C@@H]2C(=O)O[C@@H](c3ccccc3)[C@@H](c3ccccc3)N2[C@@H](c2ccc(OCCOC(=O)[C@@H]3C[C@@H]4C(=O)N[C@@H](CCCCN(C)C)C(=O)N4[C@@H]3c3ccc(O)cc3)cc2)[C@]12C(=O)Nc1ccc(I)cc12 | 1.05
CC(C)(C)OC(=O)CC[C@]12N=C(c3ccc(OCCCO)cc3)O[C@H]1c1ccccc1N(CCS(=O)(=O)c1ccccc1)C2=O | 1.1
CN(C)C(=O)[C@@]1(Cc2ccccc2CN=[N+]=[N-])N=C(c2ccc(OCCCO)cc2)O[C@H]1c1ccccc1 | 0.301
COc1cc2c(cc1OC)CN(C(=O)[C@H]1[C@@H]3C(=O)O[C@@H](c4ccccc4)[C@@H](c4ccccc4)N3[C@@H](c3ccc(O)cc3)[C@]13C(=O)Nc1ccc(C#CC4=CCCCC4)cc13)CC2 | 0.913
CN1C(=O)C2C=CC(C(O)c3cc(C(F)(F)F)cc(C(F)(F)F)c3)N(N3CCCCC3)C2C1=O (stereo not given) | 0.688
COCC(=C=CC[C@H](O)c1ccccc1OCCO)C[C@H](O)c1cc(Cl)cc(Cl)c1O | 1.03
CCCN1C(=O)[C@]2(CCS(=O)(=O)c3ccccc3)N=C(c3ccc(OCCCO)cc3)O[C@@H]2c2ccccc21 | 1.09
COc1cc2c(cc1OC)CN(C(=O)[C@H]1[C@@H]3C(=O)O[C@@H](c4ccccc4)[C@@H](c4ccccc4)N3[C@@H](c3ccc(O)cc3)[C@]13C(=O)Nc1ccc(C#CCNC(N)=O)cc13)CC2 | 0.46
CN(C)CCCNC(=O)[C@@]1(C)c2ccccc2C(=O)N(Cc2cc(F)cc(C(F)(F)F)c2)[C@H]1c1ccc(CO)cc1 | -0.604
O=C1C2C=CC(C(O)C3CCCCC3)N(Nc3ccc([N+](=O)[O-])cc3)C2C(=O)N1c1ccccc1 (stereo not given) | -0.273
O=C1OCCC/C=C\[C@H]2OC34C=CCN(c5ccc6ccccc6c5)C(=O)[C@H]3N(CCCCCCO)C(=O)[C@@H]4C12 (stereo not given in full) | 0.086

SMILES | composite z-score
COCCOC(=O)N1C(=O)[C@@]2(c3cc(C#CCNC(N)=O)ccc31)[C@H](C(=O)NC[C@H](O)c1ccccc1)[C@H]1C(=O)O[C@H](c3ccccc3)[C@H](c3ccccc3)N1[C@@H]2c1ccccc1OCCO | 0.98
CC(C)(C)OC(=O)CC[C@@]12N=C(c3ccc(OCCCO)cc3)O[C@@H]1c1ccccc1N(CCS(=O)(=O)c1ccccc1)C2=O | 0.784
COC(=O)[C@@]1(Cc2ccc(F)cc2)[C@H]2c3cc(C(=O)N4CCCC4)n(Cc4cc(C)n(C)n4)c3C[C@H]2CN1C(=O)c1ccccc1 | 0.769
COC(=O)c1c(CC[C@@H](CO)NC(=O)N2CCC[C@H]2Cn2cc(-c3ccccn3)nn2)oc(C(C)=O)c1C(=O)OC | -0.126
CCOC(=O)[C@H]1CC=C2CC1C(=O)N1CCC[C@@H]1[C@@H]2O[Si](C)(C)C(C)(C)C (stereo not given in full) | -0.979
C=CCC(OC(C)=O)[C@@H]1[C@@H](N(Cc2ccc(-c3ccccc3)cc2)C(=O)Cc2ccc(F)cc2)c2cc(OCCCO)ccc2N1C(=O)c1ccc(-c2ccccc2)cc1 (stereo not given in full) | -0.239
CCOC(=O)C[C@H]1[C@H](OC(=O)Cc2ccc3c(c2)OCO3)[C@@H](NC(=O)c2ccc(-c3ccccc3)cc2)c2cc(OCCCO)ccc2N1C(=O)c1ccc2ccccc2n1 | 0.257
COCCCNC(=O)[C@@]1(Cc2ccccc2)N=C(c2ccc(OCCCO)cc2)O[C@H]1c1ccccc1 | 0.6
NC(=O)[C@@H]1[C@H]2C(=O)O[C@H](c3ccccc3)[C@H](c3ccccc3)N2[C@H](c2ccc(O)cc2)[C@@]12C(=O)Nc1ccc(C#CC3(O)CCCCCC3)cc12 | -0.395
COc1cc2c(cc1O)C(C1CC1)N(Cc1cc3c(cc1Br)OCO3)CC2 (stereo not given) | -0.346
CCCCCC1=C2CNC(CCC)(C(=O)OC)C=C2C(C)C1=O (stereo not given) | 0.358
COc1ccc(C(O)C2C=CC3C(=O)NC(=O)C3N2Nc2ccccn2)c2ccccc12 (stereo not given) | 0.223
COC(=O)C(CC#Cc1ccc2c(c1)[C@]1(C(=O)N2)[C@H](C(=O)O)[C@H]2C(=O)O[C@H](c3ccccc3)[C@H](c3ccccc3)N2[C@@H]1c1ccc(O)cc1)C(=O)OC | -0.608
CC1(C)[C@@H]2CC(C(O)C3C=CC4C(=O)N(c5ccccc5)C(=O)C4N3Nc3ccccc3)=C[C@H]1C2 (stereo not given in full) | 0.367
COc1ccc([Si](C)(C)[C@H]2[C@H](CCn3cc([C@H](O)c4ccccc4)nn3)O[C@@]3(C(=O)N(Cc4cccc(N5CCOC5=O)c4)c4ccccc43)[C@@H]2C)cc1 | 1.04
COc1cc2c(cc1O)C=[N+](Cc1cccc(OC(F)(F)F)c1)CC2 | -0.0987
COC(=O)[C@@]1(Cc2ccc(OC)cc2)[C@H]2c3cc(C(=O)N(C)C)n(CCN4CNCC4=O)c3C[C@H]2CN1C(=O)c1ccccc1 | -0.325

From PubChem BioAssay
